Entries with a potency or affinity are not part of this list. The source made the active and inactive calls. No cut-off is given here; in the data, nearly all actives have IC50 up to about 0.91 µM.
What follows are compounds tested against Calcium-dependent protein kinase 4 (Plasmodium falciparum (isolate 3D7)) (UniProt Q8IBS5) (assay: PfCDPK4 kinase inhibitors, biochemical, TCAMS library (AID 1159588)). Details: recombinant PfCDPK4, Kinase-Glo ATP depletion luminescence.
Sequence of Calcium-dependent protein kinase 4 (Plasmodium falciparum (isolate 3D7)) (Q8IBS5 whole entry, looked up): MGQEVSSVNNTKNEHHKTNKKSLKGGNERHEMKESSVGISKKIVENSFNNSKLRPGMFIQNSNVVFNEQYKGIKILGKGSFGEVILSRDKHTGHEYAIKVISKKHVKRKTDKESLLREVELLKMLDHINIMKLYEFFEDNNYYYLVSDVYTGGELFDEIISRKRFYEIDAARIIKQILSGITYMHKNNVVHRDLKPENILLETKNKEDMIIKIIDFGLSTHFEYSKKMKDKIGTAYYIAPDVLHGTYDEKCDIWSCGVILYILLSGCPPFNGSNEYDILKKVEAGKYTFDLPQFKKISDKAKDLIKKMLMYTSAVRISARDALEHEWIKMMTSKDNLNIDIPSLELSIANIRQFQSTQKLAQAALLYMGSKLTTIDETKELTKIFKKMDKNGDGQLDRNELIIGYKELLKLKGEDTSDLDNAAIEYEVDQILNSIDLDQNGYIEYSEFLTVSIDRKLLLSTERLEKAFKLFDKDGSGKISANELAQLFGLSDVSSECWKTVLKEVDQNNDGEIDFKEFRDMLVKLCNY

Row | Structure (SMILES) | outcome
1 | CC(=O)Nc1ccc(C2NC(=O)NC(c3ccccc3)=C2c2nc3ccccc3s2)cc1 (centres undefined) | inactive
2 | Cc1cccc2[nH]c(-c3ccc(-c4cccc(CNCCCNS(C)(=O)=O)c4)cc3)nc12 | inactive
3 | Cc1cccc2[nH]c(-c3ccc(-c4ccc(CNCCNC(=O)c5ccnn5C)cc4)cc3)nc12 | inactive
4 | COc1cc(NC(=O)N2CCOC(CCN3CCC(c4ccccc4)CC3)(c3ccc(Cl)c(Cl)c3)C2)cc(OC)c1OC (centres undefined) | inactive
5 | CN1CCN(Cc2ccc(-c3ccc4c(Nc5ccc(F)cc5Cl)ccnc4c3)o2)CC1 | inactive
6 | CN1CCN(CCCN(Cc2ccc(-c3ccc(CNC4CCCC4)cc3)cc2)C(=O)CCC2CCCC2)CC1 | inactive
7 | N#Cc1cccc(C(=O)Nc2ccc(-c3ccc(CN4CCCC4)cc3)cc2)c1 | inactive
8 | C=CCc1cc(C2CCN(CCCCNC(=O)c3ccc(-c4ccc(C#N)cc4)cc3)CC2)c(OCC(N)=O)c2c1CCCC2 | inactive
9 | CN(C)Cc1ccc(CN2CCN(CCOc3ccc(-c4ccc(Cl)cc4)cc3)CC2)o1 | inactive
10 | COc1ccc2nccc([C@@H](O)CN3CCC(NCc4ccc5c(c4)NC(=O)CS5)CC3)c2c1 | inactive
11 | O=C(c1ccc([N+](=O)[O-])o1)N1CCN(c2nc3c(F)cc(F)cc3s2)CC1 | inactive
12 | CC1(C)C[C@@H]2C[C@@](C)(CN2C(=O)c2cc(C(C)(C)C)nn2Cc2ccccc2)C1 | inactive
13 | CCCCCCCNCc1c(O)ccc2c(CNCCCCCCC)c(O)ccc12 | inactive
14 | COc1cc2c(cc1OC)CN(CCCCNC(=O)c1ccc(NC(=O)c3cc(Cl)cc(Cl)c3)cc1)CC2 | inactive
15 | COc1c(OC)c(OC)c2ccccc2c1CNCCCCCCNCc1c(OC)c(OC)c(OC)c2ccccc12 | inactive
16 | Oc1ccccc1CN1CCC2(CCCN(Cc3ccccc3F)C2)C1 (centres undefined) | inactive
17 | CC(C)C(=O)NC(Nc1ccc([N+](=O)[O-])cc1)C(Cl)(Cl)Cl (centres undefined) | inactive
18 | Fc1ccc2nc(-c3ccc(-c4cccc(CN5CCN(c6ccncc6)CC5)c4)cc3)[nH]c2c1 | inactive
19 | O=C(NC1CCCCN(Cc2ccc3c(c2)OCCO3)C1)c1cc(-c2ccccc2F)cs1 (centres undefined) | inactive
20 | CN(C)c1cc(NC(=O)Nc2ccccc2)c2ccccc2n1 | inactive
21 | CCc1c(CCNCCCCCCNCCc2ccc(OC)c(OC)c2C)ccc(OC)c1OC | inactive
22 | CC(C)c1ccc(NC(=O)Nc2ccc(CCNCCCc3ccccc3)cc2)cc1 | inactive
23 | CCOc1ccc(NC(=O)c2cccc(CN3CCCN(Cc4cccc(O)c4)CC3)c2)cc1 | inactive
24 | CN(C)CCCOc1ccc(CN2CC[C@H](NC(=O)c3ccc(Cl)c(Cl)c3)C2)cc1Cl | inactive

— PubChem BioAssay
